Source: ChEMBL document CHEMBL3988442, “University of Dundee, Small-Polar-MMV Screening Library” (2021)

Target: T1, Methionyl-tRNA synthetase, putative (Leishmania donovani (strain BPK282A1)) (UniProt E9BF75)
T1 sequence (whole entry): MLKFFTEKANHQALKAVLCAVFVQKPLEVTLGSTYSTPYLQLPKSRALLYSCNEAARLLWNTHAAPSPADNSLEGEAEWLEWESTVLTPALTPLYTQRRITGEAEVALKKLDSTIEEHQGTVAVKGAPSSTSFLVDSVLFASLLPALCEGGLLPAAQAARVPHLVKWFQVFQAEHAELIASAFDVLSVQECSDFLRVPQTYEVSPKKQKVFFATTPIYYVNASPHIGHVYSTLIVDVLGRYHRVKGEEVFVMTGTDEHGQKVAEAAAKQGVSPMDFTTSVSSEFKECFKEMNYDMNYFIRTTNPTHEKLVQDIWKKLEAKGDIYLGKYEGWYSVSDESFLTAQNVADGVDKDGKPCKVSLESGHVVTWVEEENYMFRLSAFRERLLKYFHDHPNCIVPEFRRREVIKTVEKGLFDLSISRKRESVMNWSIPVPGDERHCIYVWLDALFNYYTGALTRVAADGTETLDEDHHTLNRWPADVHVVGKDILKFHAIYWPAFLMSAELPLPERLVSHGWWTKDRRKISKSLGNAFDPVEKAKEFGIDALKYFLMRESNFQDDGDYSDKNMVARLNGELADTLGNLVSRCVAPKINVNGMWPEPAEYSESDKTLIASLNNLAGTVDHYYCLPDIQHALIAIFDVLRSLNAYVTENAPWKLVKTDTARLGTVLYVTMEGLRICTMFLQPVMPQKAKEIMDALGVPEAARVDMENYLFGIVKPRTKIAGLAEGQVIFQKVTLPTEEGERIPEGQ
Experiment: Leishmania donovani Methionine tRNA synthetase (LdMetRS):v7. Dose response assay
Type: functional
Design: conc 80 nM, time 150 minutes

Measured: PXC50

Cn1ncc2c(NCCO)nc(Nc3cccc(O)c3)nc21
< 4: MAX_EFFECT 5.386416862 | MAX_EFFECT 6.072106262 | MAX_EFFECT 8.167770419

CNS(=O)(=O)CCNc1nc(NCCO)c2cnn(C)c2n1
< 4: MAX_EFFECT 5.780346821 | MAX_EFFECT 6.392694064 | MAX_EFFECT 15.28301887

O=S(=O)(NCC1CC1)c1cccnc1Nc1cccc(C(F)(F)F)c1
< 4: MAX_EFFECT 6.072106262 | MAX_EFFECT 13.21585903 | MAX_EFFECT 16.32231405

NC(=O)c1cccnc1Nc1cccc(C(F)(F)F)c1
< 4: MAX_EFFECT 7.210626186 | MAX_EFFECT 13.42975207 | MAX_EFFECT 16.74008811

CN(c1cccc(F)c1)c1nc(NCCO)c2cnn(C)c2n1
< 4: MAX_EFFECT 8.142493639 | MAX_EFFECT 9.649122807 | MAX_EFFECT 12.83018868

CC(C)c1ccc(CS(=O)(=O)Cc2nc(N)nc(N(C)C)n2)cc1
< 4: MAX_EFFECT 8.163265306 | MAX_EFFECT 10.86956522 | MAX_EFFECT 13.83537653

NS(=O)(=O)c1cccnc1Nc1cccc(C(F)(F)F)c1
< 4: MAX_EFFECT 8.810572687 | MAX_EFFECT 8.888888889 | MAX_EFFECT 15.90909091

Cn1ncc2c(NCCO)nc(Nc3cccc(OC(F)(F)F)c3)nc21
< 4: MAX_EFFECT 13.77672209 | MAX_EFFECT 18.02575107 | MAX_EFFECT 24.6628131

CC(CO)Nc1nc(Nc2cccc(C(F)(F)F)c2)nc2c1cnn2C (configuration not stated)
< 4: MAX_EFFECT 16.69829222 | MAX_EFFECT 21.69811321 | MAX_EFFECT 22.37442922
